# Laboratory results: publication PMC5540273 (PLoS ONE, 2017)
# “And” between values parts separate entries of the source, which are not always exact repeats. Identical values can stand only once. Like-named read-outs stand apart in the source and are kept apart here.
# Columns and labels:
# [1] = tested on: CHEK2; conditions: concentration: 1 μM, replicates: in singlicate; n = 1
# [2] = tested on: CIT; conditions: n = 1
# [3] = tested on: CLK1; conditions: n = 1
# [4] = tested on: CLK2; conditions: concentration: 1 μM, replicates: in singlicate; n = 1
# [5] = tested on: CLK3; conditions: n = 1
# [6] = tested on: CLK4; conditions: n = 1
# [7] = tested on: CSF1R-autoinhibited; conditions: concentration: 1 μM, replicates: in singlicate; n = 1
# [8] = tested on: CSF1R; conditions: n = 1
# [9] = tested on: CSK; conditions: n = 1
# [10] = tested on: CSNK1A1L; conditions: n = 1
# [11] = tested on: CSNK1A1; conditions: concentration: 1 μM, replicates: in singlicate; n = 1
# [12] = tested on: CSNK1D; conditions: n = 1
# [13] = tested on: CSNK1E; conditions: n = 1
# [14] = tested on: CSNK1G1; conditions: n = 1
# [15] = tested on: CSNK1G2; conditions: concentration: 1 μM, replicates: in singlicate; n = 1
# [16] = tested on: CSNK1G3; conditions: n = 1
# [17] = tested on: CSNK2A1; conditions: n = 1
# [18] = tested on: CSNK2A2; conditions: n = 1
# [19] = tested on: T1, CTK; conditions: concentration: 1 μM, replicates: in singlicate; n = 1
# T1 construct: gene MATK
# [20] = tested on: DAPK1; conditions: n = 1
# [21] = concentration: 1 μM,replicates: in singlicate, 1 µM
# [22] = concentration: 1 μM, replicates: in singlicate
# 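Note: KINOMEscan kinase panel screen.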
smiles,measurement,setting,value
CSc1nn2c(=O)cc(N3CCOCC3)nc2n1Cc1cccc(C(F)(F)F)c1C [GSK2363608],%Inh,[1],0%
same,%Inh,[2]; [21],23% and 2%
same,%Inh,[3]; [21],43% and 31%
same,%Inh,[4],0%
same,%Inh,[5]; [21],0% and 6%
same,%Inh,[6]; [21],17% and 0%
same,%Inh,[7],0%
same,%Inh,[8]; [21],23% and 9%
same,%Inh,[9]; [21],11% and 0%
same,%Inh,[10]; [21],8% and 7%
same,%Inh,[11],0%
same,%Inh,[12]; [21],27% and 8%
same,%Inh,[13]; [21],25% and 19%
same,%Inh,[14]; [21],100% and 4%
same,%Inh,[15],0%
same,%Inh,[16]; [21],41% and 20%
same,%Inh,[17]; [21],7% and 0%
same,%Inh,[18]; [21],7% and 0%
same,%Inh,[19],0%
same,%Inh,[20]; [21],3% and 0%
CCn1c(-c2ccccn2)nc2cnccc21 [SB-736398],%Inh,[1],0%
same,%Inh,[2]; [22],20%
same,%Inh,[3]; [22],3%
same,%Inh,[4],0%
same,%Inh,[5]; [22],0%
same,%Inh,[6]; [22],4%
same,%Inh,[7],4%
same,%Inh,[8]; [22],42%
same,%Inh,[9]; [22],0%
same,%Inh,[10]; [22],0%
same,%Inh,[11],0%
same,%Inh,[12]; [22],0%
same,%Inh,[13]; [22],4%
same,%Inh,[14]; [22],0%
same,%Inh,[15],0%
same,%Inh,[16]; [22],0%
same,%Inh,[17]; [22],0%
same,%Inh,[18]; [22],0%
same,%Inh,[19],0%
same,%Inh,[20]; [22],0%
COc1ccc(Nc2nccc(NCCNC(=O)Nc3ccccc3F)n2)cc1 [GSK1379901],%Inh,[1],0%
same,%Inh,[2]; [22],0%
same,%Inh,[3]; [22],32%
same,%Inh,[4],0%
same,%Inh,[5]; [22],100%
same,%Inh,[6]; [22],29%
same,%Inh,[7],0%
same,%Inh,[8]; [22],11%
same,%Inh,[9]; [22],3%
same,%Inh,[10]; [22],0%
same,%Inh,[11],0%
same,%Inh,[12]; [22],7%
same,%Inh,[13]; [22],99.4%
same,%Inh,[14]; [22],7%
same,%Inh,[15],0%
same,%Inh,[16]; [22],25%
same,%Inh,[17]; [22],0%
same,%Inh,[18]; [22],2%
same,%Inh,[19],0%
same,%Inh,[20]; [22],0%
CN(C)CCN(C)C(=O)c1cc(-c2ccncc2)c(-c2ccc(Cl)c(O)c2)o1.Cl.Cl [SB-710397],%Inh,[1],12%
same,%Inh,[2]; [22],21%
same,%Inh,[3]; [22],18%
same,%Inh,[4],0%
same,%Inh,[5]; [22],9%
same,%Inh,[6]; [22],25%
same,%Inh,[7],0%
same,%Inh,[8]; [22],3%
same,%Inh,[9]; [22],0%
same,%Inh,[10]; [22],20%
same,%Inh,[11],62%
same,%Inh,[12]; [22],90%
same,%Inh,[13]; [22],93.4%
same,%Inh,[14]; [22],0%
same,%Inh,[15],0%
same,%Inh,[16]; [22],14%
same,%Inh,[17]; [22],0%
same,%Inh,[18]; [22],4%
same,%Inh,[19],0%
same,%Inh,[20]; [22],4%
O=C(Nc1ccc2c(c1)OCO2)NC1CCN(c2ccnc(Nc3ccc(F)cc3)n2)C1 (stereo not drawn) [GSK1379724],%Inh,[1],0%
same,%Inh,[2]; [22],23%
same,%Inh,[3]; [22],10%
same,%Inh,[4],0%
same,%Inh,[5]; [22],0%
same,%Inh,[6]; [22],6%
same,%Inh,[7],0%
same,%Inh,[8]; [22],0%
same,%Inh,[9]; [22],1%
same,%Inh,[10]; [22],2%
same,%Inh,[11],0%
same,%Inh,[12]; [22],21%
same,%Inh,[13]; [22],0%
same,%Inh,[14]; [22],0%
same,%Inh,[15],0%
same,%Inh,[16]; [22],8%
same,%Inh,[17]; [22],0%
same,%Inh,[18]; [22],0%
same,%Inh,[19],0%
same,%Inh,[20]; [22],0%
Cl.Oc1ccc(-c2nc(-c3ccccc3)[nH]c2-c2ccncc2)cc1 [SB-428218],%Inh,[1],0%
same,%Inh,[2]; [22],0%
same,%Inh,[3]; [22],0%
same,%Inh,[4],6%
same,%Inh,[5]; [22],0%
same,%Inh,[6]; [22],0%
same,%Inh,[7],55%
same,%Inh,[8]; [22],10%
same,%Inh,[9]; [22],0%
same,%Inh,[10]; [22],11%
same,%Inh,[11],0%
same,%Inh,[12]; [22],37%
same,%Inh,[13]; [22],28%
same,%Inh,[14]; [22],18%
same,%Inh,[15],0%
same,%Inh,[16]; [22],0%
same,%Inh,[17]; [22],0%
same,%Inh,[18]; [22],0%
same,%Inh,[19],0%
same,%Inh,[20]; [22],3%
Fc1cc(Cl)ccc1Nc1ccnc2cc(I)ccc12 [GW551191],%Inh,[1],0%
same,%Inh,[2]; [22],37%
same,%Inh,[3]; [22],27%
same,%Inh,[4],0%
same,%Inh,[5]; [22],5%
same,%Inh,[6]; [22],5%
same,%Inh,[7],0%
same,%Inh,[8]; [22],0%
same,%Inh,[9]; [22],0%
same,%Inh,[10]; [22],0%
same,%Inh,[11],0%
same,%Inh,[12]; [22],5%
same,%Inh,[13]; [22],35%
same,%Inh,[14]; [22],4%
same,%Inh,[15],0%
same,%Inh,[16]; [22],20%
same,%Inh,[17]; [22],0%
same,%Inh,[18]; [22],0%
same,%Inh,[19],0%
same,%Inh,[20]; [22],19%
Cc1ccccc1-n1cnc2c(N)ncnc21 [SKF-97510],%Inh,[1],0%
same,%Inh,[2]; [22],0%
same,%Inh,[3]; [22],2%
same,%Inh,[4],26%
same,%Inh,[5]; [22],0%
same,%Inh,[6]; [22],0%
same,%Inh,[7],0%
same,%Inh,[8]; [22],6%
same,%Inh,[9]; [22],7%
same,%Inh,[10]; [22],0%
same,%Inh,[11],0%
same,%Inh,[12]; [22],5%
same,%Inh,[13]; [22],11%
same,%Inh,[14]; [22],0%
same,%Inh,[15],0%
same,%Inh,[16]; [22],0%
same,%Inh,[17]; [22],0%
same,%Inh,[18]; [22],0%
same,%Inh,[19],0%
same,%Inh,[20]; [22],94.8%
Cc1ccc(C(=O)Nc2ccc(Nc3ccnc4cc(-c5ccccn5)ccc34)cc2O)cc1.Cl [GW440146],%Inh,[1],4%
same,%Inh,[2]; [22],2%
same,%Inh,[3]; [22],13%
same,%Inh,[4],1%
same,%Inh,[5]; [22],0%
same,%Inh,[6]; [22],23%
same,%Inh,[7],0%
same,%Inh,[8]; [22],35%
same,%Inh,[9]; [22],34%
same,%Inh,[10]; [22],0%
same,%Inh,[11],0%
same,%Inh,[12]; [22],7%
same,%Inh,[13]; [22],23%
same,%Inh,[14]; [22],0%
same,%Inh,[15],0%
same,%Inh,[16]; [22],4%
same,%Inh,[17]; [22],0%
same,%Inh,[18]; [22],0%
same,%Inh,[19],0%
same,%Inh,[20]; [22],0%
